From PubChem BioAssay AID924 (National Center for Advancing Translational Sciences (NCATS), 2007)
Out of some 130,000 compounds screened, about 1,200 (0.92%) were called active. Not shown: some 3% with an inconclusive outcome. Many of the other results were omitted from the sample, so actives are more common in it than they were. Unmarked numbers belong to inactive results. Calls follow the shape of the dose curve; as a rule, active = well fitted cell-killing curve with a large enough effect; inconclusive = small, poorly fitted or top-dose-only effect; inactive = no such curve, though single readings can be large or run the other way.

assay: qHTS Screen for Compounds that Selectively Target Cancer Cells with p53 Mutations: Cytotoxicity of p53ts Cells at the Permissive Temperature; conditions: H1299-p53A138V at 32C, ATP luminescence viability, 24 h; series mostly up to 46.1 µM; activity change, negative = cytotoxicity: at the top concentration; also: nearly all actives have a fitted effect of over 55% in size;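 as to activity change, negative = cytotoxicity: 0% = DMSO and -100% = full killing by reference compound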
From the text: NIH Chemical Genomics Center [NCGC] NIH Molecular Libraries Screening Centers Network [MLSCN] MLSCN Grant: 1 X01 MH079844-01 Assay Submitter (PI): Dr. SUN, YI, University of Michigan NCGC Assay Overview: Synthetic Lethal Screen for Compounds to Kill Cancer Cells with p53 Mutation. Tumor suppressor gene p53 serves as a major cellular barrier against tumorigenesis. […] The goal of this screening is to identify small molecule probes that selectively kill cancer cells with mutations in p53. This screening was carried out using two lines of H1299 lung cancer cells. The H1299-p53 A138V line express a temperature sensitive p53 mutant (p53ts) in which the mutant p53 protein (A138V) is in the mutant confirmation when grown at 39C (the nonpermissive temperature) and in the wild type conformation when grown at 32C (the permissive temperature). A H1299-neo line (p53 null) grown at both 39C and 32C were used as counter-screens to filter out false positive associated with temperature shifting. The small molecular compounds that selectively target mutant p53-containing cancer cells were selected as candidate probes for further study. A cytotoxicity assay based on the measurement of ATP contents in cells was used in this screen. Concentration-responses of all the compounds in the library collection were determined in qHTS using the cell lines and temperature conditions as above.
NCGC Assay Protocol Summary: Both the H1299-p53A138V and H1299-neo cell lines were provided by Dr.Yi Sun, a PI at the University Michigan. The cells were maintained and cultured at 37C. The resuspended frozen cells were used to plate the cells in the 1536-well assay plates at a density of 600 cells per well in 5 ul medium. The assay plates with the cells were incubated at 37C for 16 to 30 hours before the experiments. The library compounds in DMSO solution were added to the cells in assay plates and incubated 24 hours at 39C (for mutant p53 conformation) or 32C (for normal p53 conformation as control). An ATP_lite assay kit (PerkinElmer) was used to determine the cell viability. Tomaxifen (100uM) was used as the positive control for cell killing. Data were normalized to the controls for basal activity (DMSO only) and 100% killing (100uM tamoxifen). AC50 values were determined from concentration-response data modeled with the standard Hill equation. P53 assay protocol: 1. Reagent; 5 uL H1299-p53A138V or H1299-neo cell cells/well 2. Time; overnight; 37C incubation 3. Compounds; 23 nL; 5.9 nM to 46 uM 4. Controls; 23 nL; Tamoxifen 100 uM 5. Time; 24 hr; 37C incubation 6. Reagent; 3 uL; ATP_Lite reagent 7. Time; 20 min; Room Temperature 8. Detection; Luminescence; Viewlux plate reader Keywords: p53, synthetic lethal, cancer, cell viability, cytotoxicity, H1299 cell line, luminescence, MLSMR, MLSCN, NIH Roadmap, qHTS, NCGC
Potency is read from the fitted curve at half-maximal effect.

SMILES	Potency	activity change, negative = cytotoxicity
C=CC#N	–	-9.3% [at 1.84 µM]
C[C@H](CCC(=O)O)[C@H]1CC[C@@H]2[C@H]3CC[C@H]4C[C@H](O)CC[C@@]4(C)[C@@H]3CC[C@@]21C	–	5.89% [at 9.22 µM]
Cc1ccc(-n2c(/C=C/c3cccc(C(F)(F)F)c3)nc3ccccc3c2=O)cc1	–	-5.31%
CC(C)(c1ccc(OC[C@@H]2CO2)cc1)c1ccc(OC[C@H]2CO2)cc1	12.6 µM (active)	–
Cc1ccc(Cl)cc1N1CCN(C(=O)C2CCC(CNS(=O)(=O)c3cccs3)CC2)CC1 (stereo not given)	–	37.8%
Cc1nnc(NC(=O)c2cccn(Cc3cccc(F)c3)c2=O)s1	–	-14.1%
Cc1cccc(Cn2cccc(C(=O)Nc3ccc4c(c3)OCCO4)c2=O)c1	–	-2.43%
CC(C)Nc1nc(Cl)nc(NC(C)C)n1	–	2.45%
N#Cc1c(Cl)c(Cl)c(Cl)c(C#N)c1Cl	3.98 µM (active)	–
CC(=O)c1c(O)c(C)c(O)c(Cc2c(O)c3c(c(C(=O)/C=C\c4ccccc4)c2O)OC(C)(C)C=C3)c1O	–	-20.2%
CCN1C[C@]2(COC)C(O)C[C@H](OC)[C@@]34C5C[C@]6(O)C(OC)C(O)[C@](OC(C)=O)(C5C6OC(=O)c5ccccc5)C(C(OC)C23)C14 (stereo not given in full)	–	-5%
CC(C)Oc1ccc(NC(=O)c2cc3ccccc3o2)cc1	6.31 µM (active)	–
Cc1ccc(NC(=O)N(Cc2ccc3c(c2)OCO3)C2CCN(Cc3ccccc3)CC2)cc1F	–	-27.3%
COc1ccc(NC(=O)Nc2cccc3cccnc23)cc1	12.6 µM (active)	–
O=C(Nc1ccc(Cl)cc1C(=O)c1ccccc1)c1cc(Cl)cc(Cl)c1	–	-9.25%
Cn1cc(/C=C/c2nc3ccccc3c(=O)n2-c2ccccc2)c2ccccc21	–	-13.4%
CN(C)C1C(=O)C(C(N)=O)=C(O)[C@@]2(O)C(=O)C3=C(O)c4c(O)cccc4[C@@](C)(O)C3C[C@@H]12 (stereo not given in full)	–	-3.32%
CC[C@@H]1CN2CC[C@@H]1C[C@H]2[C@H](O)c1ccnc2ccc(OC)cc12	–	0.789%
CN(C)c1cccc(C(=O)Nc2nc3ccc(S(=O)(=O)NC(C)(C)C)cc3s2)c1	–	32.2%
CCOC(=O)c1ccc(N2C(=O)c3[nH]nc(-c4ccccc4)c3C2c2ccc(C(C)C)cc2)cc1 (stereo not given)	–	18.8%
